Data published in PubChem BioAssay (NCI).
This is part of a sample that, as a whole, favours compounds with a hit. Of some 83,000 tested, about 20% had one in any assay.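 Single-dose data. Exposure time 48 hours. Values below 10 considered active.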 Activity calls are given as the source filed them.

What follows are compounds tested on MDA-MB-468 breast (assay: NCI-60 one-dose screen, 48 h (100 = growth as untreated, 0 = no growth, -100 = all killed)). Details: 10 µM unless noted.
For `O=C1c2ccccc2C(=O)c2c1oc1ccc3ccccc3c21`, the growth was -10.4% (active). With `COc1ccc(C2CC(c3cccc(OCCCCOc4cccc(C5=NN(C(C)=O)C(c6ccc(OC)cc6)C5)c4)c3)=NN2C(C)=O)cc1` (centres undefined) the growth was 23.7% (inactive). For `COc1ccc(-c2nc(-c3ccccn3)c(-c3ccccn3)n2CC(C)C)cc1OC1CCCC1`, the growth was -10.7% (active). In the case of `O=[N+]([O-])c1cccc2nsnc12`, the growth is reported as 93.1% (inactive). `O=C(/C=C/C12c3ccccc3C(c3ccccc31)C1C(=O)NC(=O)C12)c1ccncc1` (centres undefined) was tested, and the growth was 6.35% (active). `c1nc(SC2=NCCN2)c2[nH]cnc2n1` was tested, and the growth was 14.7% (inactive). For `O=C(Nc1ccccc1)NS(=O)(=O)c1c[nH]c(=S)[nH]c1=O`, the growth was 112% (inactive). In the case of `Cc1ccc(S(=O)(=O)CCCl)cc1`, the growth is reported as 118% (inactive). For `COc1ccc(/C=N/C2=C(C#N)C(c3ccccc3[N+](=O)[O-])c3ccc4ccccc4c3O2)cc1` (centres undefined), the growth was 104% (inactive). `COc1cc(C2CC(c3ccc4c(c3)OCO4)=NN2C=O)cc(OC)c1OC` (centres undefined) was tested, and the growth was -12.7% (active). In the case of `O=[n+]1c2ccccc2n([O-])c2cc(Cl)ccc21`, the growth is reported as -15.4% (active). `CNC(=O)CN1CCC(Oc2cc3c(Nc4cccc(Cl)c4F)ncnc3cc2OC)CC1` was tested, and the growth was -22.9% (active). In the case of `CCCCC[C@H](O)C/C=C1/C(=O)C=C[C@@H]1C/C=C\CCCC(=O)O`, the growth is reported as 67.4% (inactive). In the case of `C#Cc1cccc(NC(=O)c2ccc(Cl)cc2Cl)c1`, the growth is reported as 102% (inactive). In the case of `CCOC(=O)c1cn2ncnc(Oc3ccc(NC(=O)NCCN4CCOCC4)c(Cl)c3)c2c1C`, the growth is reported as 85.1% (inactive). For `COc1ccc(-c2nnc(COc3ccc(NC(=O)Nc4ccccc4)cc3F)o2)cc1`, the growth was 86.9% (inactive). In the case of `COc1cc(-c2nc(C(=O)Nc3ccc(C)cc3)nn2-c2ccc(F)c(F)c2)cc(OC)c1OC`, the growth is reported as 109% (inactive). With `CCN1CCN(CCC(=O)Nc2cccc(-n3cc(-c4ccncc4)c(-c4ccc(Cl)c(OC)c4)n3)c2)CC1` the growth was -2.3% (active). For `CCCCOc1nc2ccc(Cl)cc2cc1/C=C/C(=O)/C=C/c1ccc(OC)cc1`, the growth was 113% (inactive). In the case of `C=CC[P+](c1ccccc1)(c1ccccc1)c1ccccc1`, the growth is reported as 10.9% (inactive). For `CN(C)CCOc1ccccc1NC1=C(Cl)C(=O)C(Nc2ccccc2OCCN(C)C)=C(Cl)C1=O`, the growth was -53.6% (active). For `CC12CC3CC1C(C(=O)O2)C3C(=O)O` (centres undefined), the growth was 103% (inactive). For `COc1cccc2c1Cc1ccccc1-2`, the growth was 99% (inactive). For `Cn1cc(-c2cc3ncnc(Nc4ccc(CC(=O)Nc5cc(C(C)(C)C)nn5C)cc4)c3s2)cn1`, the growth was 33.8% (inactive). In the case of `COc1ccc(Cn2cc(C(=O)N=Nc3c(O)[nH]c4c(Cl)cccc34)nn2)cc1`, the growth is reported as 98.6% (inactive). In the case of `COc1ccc(C(=O)Nc2ncc(Cc3ccc(Cl)cc3)s2)cc1`, the growth is reported as 24.6% (inactive). `C#Cc1nc(C2=C(C)C(O)/C(=N/O)C2)cs1` (centres undefined) was tested, and the growth was 74.5% (inactive). For `CCc1c(C)[nH]c(=O)c(C(N)=O)c1C#N`, the growth was 105% (inactive). In the case of `COc1cc(-c2cc(-c3ccc(C)cc3)nc3nc(N)[nH]c(=O)c23)ccc1Oc1ccnc2cc(Cl)ccc12`, the growth is reported as 52.3% (inactive). `COc1ccc(C2CC(c3ccc4c(c3)OCO4)=NN2C=O)cc1` (centres undefined) was tested, and the growth was 93.3% (inactive). `Nc1c(C(=O)Nc2cccc3ccccc23)sc2nc3c(cc12)CCCC3` was tested, and the growth was 35% (inactive). For `C/C(CC(=O)NNc1ccc([N+](=O)[O-])cc1)=N\Nc1ccc([N+](=O)[O-])cc1`, the growth was 97.7% (inactive). `CCC(C)CC(C)C(=O)c1c(O)ccn(O)c1=O` (centres undefined) was tested, and the growth was 13.8% (inactive). `COc1ccc(-c2n[nH]nc2-c2cc(OC)c3c(c2OC)OCO3)cc1` was tested, and the growth was -24.1% (active). With `C/C=C(\C)C(C(=O)NC1CCCCC1)N(C(=O)C1CCc2cc(F)ccc2O1)c1ccc(Cl)cc1` (centres undefined) the growth was 97% (inactive). For `CN(C)CCNC(=O)c1cccc(-c2cnc3ccc(-c4ccc5c(c4)OCO5)nn23)c1`, the growth was 66.9% (inactive). With `O=C1c2c(c(=O)[nH]c3ccccc23)CCN1Cc1ccccc1` the growth was 101% (inactive). In the case of `CN1CCN(Cc2ccc(NC(=O)c3cccc(C#Cc4cnc(N)c5ncccc45)c3F)cc2C(F)(F)F)CC1`, the growth is reported as 70.6% (inactive). With `CCCCOC(=O)c1cc(O)c(O)c(O)c1` the growth was 96.5% (inactive).
